{"source": "PubChem BioAssay (Tox21)", "note": "Inconclusive results are not listed. Values without a mark were called inactive. The source made the active and inactive calls. Calls come from the whole dose curve; as a rule, active = well fitted cell-killing curve with a large enough effect in the repeat runs; inconclusive = weak or mixed curves, or effect the other way; inactive = flat fitted curve, though single readings scatter. % is set by controls: 0 for no effect and ±100 for the full control effect; potency is the fitted concentration of half-maximal effect.", "data": [{"assay": "qHTS assay to identify small molecule agonists of the TGF-beta/Smad signaling pathway - cell viability counter screen (AID 1346829); note: nearly all actives have a fitted effect of over 45% in size; for activity change, negative = cytotoxicity: top concentration of the series differs between compounds", "details": "SBE-bla HEK293T viability, CellTiter-Glo luminescence, 5 h; series mostly up to 76.8 µM; activity change, negative = cytotoxicity: at the top concentration", "text": "National Center for Advancing Translational Sciences [NCATS]\nNIH Chemical Genomics Center [NCGC]\nU.S. Environmental Protection Agency [EPA]\nNational Institutes of Environmental Health Sciences [NIEHS]\nNational Toxicology Program [NTP]\nU.S. Food and Drug Administration [FDA]\nTransforming growth factor beta (TGF-beta) superfamily consists of a large number of structurally related dimeric proteins that act as hormones or local mediators in regulating a wide range of biological functions. This superfamily includes TGF-betas themselves, the bone morphogenetic proteins (BMPs) and the activins. These ligands induce oligomerization of serine/threonine receptor kinases and phosphorylate the cytoplasmic signaling molecules of Smad protein family. CellSensor SBE-bla HEK 293T cell line (Life Technologies, Carlsbad, CA), responsive to TGF-beta was used to screen Tox21 10K compound library for identification of agonists/antagonists of the Smad signaling pathway. This cell line contains a beta-lactamase reporter gene under control of the Smad binding element (SBE) stably integrated into HEK 293T cells. Also cytotoxicity of the compounds was tested in parallel by measuring the cell viability using CellTiter-Glo assay system in the same wells.\nTox21 Assay Protocol Summary:\nSBE-bla HEK 293T cells were dispensed at 4,000/well in 6 uL of assay medium into black wall/clear-bottom 1536-well plates using a Multidrop Combi (ThermoFisher Scientific, Waltham, MA) dispenser. After the assay plates were incubated at 37 C and 5% CO2 for an overnight, 23 nL of compounds dissolved in DMSO, positive controls or DMSO only was transferred to the assay plate by a Pintool station (Kalypsys, San Diego, CA). The assay plates were incubated at 37 C and 5% CO2 for 5 hr. One uL of LiveBLAzer B/G FRET substrate (Life Technologies) was added using a Flying Reagent Dispenser (FRD, Aurora Discovery, San Diego, CA) and the plates were incubated at room temperature for 2 hr. Fluorescence intensity (405 nm excitation, 460 nm and 530 nm emissions) was measured using an Envision plate reader (PerkinElmer, Shelton, CT). For cytotoxicity read, 4 uL of CellTiter-Glo reagent (Promega Corporation, Madison, WI) was added to each well of the assay plates using FRD. After 30min incubation at room temperature, the luminescence intensity was measured using ViewLux plate reader (PerkinElmer).", "values": [{"smiles": "CSc1ccc(O)cc1C", "activity change, negative = cytotoxicity": "20.5%"}, {"smiles": "O=C1CCCCCCCCCCCCCC1", "activity change, negative = cytotoxicity": "-13.2%"}, {"smiles": "CN1CCN(CCCN2c3ccccc3Sc3ccc(C(F)(F)F)cc32)CC1", "activity change, negative = cytotoxicity": "-15.2% [at 35.3 µM]"}, {"smiles": "CCCCCCCCCCCCN1CCCC1=O", "activity change, negative = cytotoxicity": "-26.5%"}, {"smiles": "c1ccc2occc2c1", "activity change, negative = cytotoxicity": "4.22%"}, {"smiles": "Cc1c(Cl)c(=O)oc2cc(O)ccc12", "activity change, negative = cytotoxicity": "-9.4%"}, {"smiles": "Cc1ccc2sc3cccc(C)c3c2c1", "activity change, negative = cytotoxicity": "-0.0095%"}, {"smiles": "C=C[Si](C)(C)Cl", "activity change, negative = cytotoxicity": "9.12% [at 6.97 µM]"}, {"smiles": "Nc1ccc(Oc2cccc(Oc3ccc(N)cc3)c2)cc1", "activity change, negative = cytotoxicity": "5.14%"}, {"smiles": "CO[Si](OC)(c1ccccc1)c1ccccc1", "activity change, negative = cytotoxicity": "-3.93%"}, {"smiles": "CCCCCCCCCCCC(=O)Cl", "activity change, negative = cytotoxicity": "0.787%"}, {"smiles": "CCC1(C)C(=O)N(Cl)C(=O)N1Cl", "note": "(stereo not given)", "activity change, negative = cytotoxicity": "-10.9%"}, {"smiles": "SC1CCCCC1", "activity change, negative = cytotoxicity": "27%"}, {"smiles": "CC(CC(C)(C)C)CC(C)(C)CC(C)(C)C", "note": "(stereo not given)", "activity change, negative = cytotoxicity": "8.92% [at 35.3 µM]"}, {"smiles": "O=C(CCN1CCC(c2ccccc2)C1)c1ccc2c(c1)OCCO2", "note": "(stereo not given)", "activity change, negative = cytotoxicity": "-1.12% [at 35.3 µM]"}, {"smiles": "O=C(Nc1ccc([N+](=O)[O-])cc1)Nc1ccc([N+](=O)[O-])cc1", "note": "(tested in a mixture with another compound)", "activity change, negative = cytotoxicity": "-9.42% [at 35.3 µM]"}, {"smiles": "Cc1cc(C)c(O)c(C(C)(C)C)c1", "activity change, negative = cytotoxicity": "-10.1%"}, {"smiles": "O=[N+]([O-])c1ccc(O)c2ncccc12", "activity change, negative = cytotoxicity": "-10.2% [at 35.3 µM]"}, {"smiles": "CN1CCN(C)CC1", "activity change, negative = cytotoxicity": "1.05%"}, {"smiles": "CC/C=C(\\C)C=O", "activity change, negative = cytotoxicity": "1.61%"}, {"smiles": "CCC(=O)OC/C=C(\\C)CCC=C(C)C", "activity change, negative = cytotoxicity": "7.97%"}, {"smiles": "CCc1c(C)cc(N)c(CC)c1N", "activity change, negative = cytotoxicity": "-9.62%"}, {"smiles": "CC(=O)CC(N)=O", "activity change, negative = cytotoxicity": "-7.14%"}, {"smiles": "CCCCCc1ccc(O)cc1", "activity change, negative = cytotoxicity": "-16.3%"}, {"smiles": "CCCCC/C=C\\C=C\\C(=O)OCC", "activity change, negative = cytotoxicity": "-6.58%"}, {"smiles": "CCOC(=O)[C@H](O)[C@@H](O)C(=O)OCC", "activity change, negative = cytotoxicity": "6.84%"}, {"smiles": "C=C(C)CCO", "activity change, negative = cytotoxicity": "-6.93%"}, {"smiles": "Clc1ccc2c(Cl)ccnc2c1", "activity change, negative = cytotoxicity": "-8.25%"}, {"smiles": "O=C(CCCCCCCCc1cccnc1)N1CCC(C=C(c2ccccc2)c2ccccc2)CC1", "Potency": "54.9 µM (active)"}, {"smiles": "CC(C)c1ccc2sc3ccccc3c(=O)c2c1", "activity change, negative = cytotoxicity": "-25.7%"}, {"smiles": "O=C1OC2(c3ccccc31)c1ccc(O)c(Br)c1Oc1c2ccc(O)c1Br", "activity change, negative = cytotoxicity": "-6.18%"}, {"smiles": "Cc1ccc2nc(-c3ccc(N)cc3)sc2c1S(=O)(=O)O", "activity change, negative = cytotoxicity": "-0.429% [at 35.3 µM]"}, {"smiles": "CC1(C)[C@H]2CC[C@]1(C)C(=O)C2", "activity change, negative = cytotoxicity": "1.71%"}, {"smiles": "CC(C)(C)c1cc(CCC(=O)OCCSCCOC(=O)CCc2cc(C(C)(C)C)c(O)c(C(C)(C)C)c2)cc(C(C)(C)C)c1O", "activity change, negative = cytotoxicity": "1.18% [at 35.3 µM]"}, {"smiles": "Cc1c[nH]c(=O)[nH]c1=O", "activity change, negative = cytotoxicity": "-14.4%"}, {"smiles": "CCCC(C)C=O", "note": "(stereo not given)", "activity change, negative = cytotoxicity": "3.86%"}, {"smiles": "CCCCCN=C(N)N/N=C/c1c[nH]c2ccc(OC)cc12", "Potency": "23.9 µM (active)"}, {"smiles": "NC(=O)C1CO1", "note": "(stereo not given)", "activity change, negative = cytotoxicity": "-9.33%"}, {"smiles": "C=C(C)C1CCC(C)CC1O", "note": "(stereo not given)", "activity change, negative = cytotoxicity": "-13.4%"}, {"smiles": "Oc1ccc(Cl)cc1C1CCCC1", "activity change, negative = cytotoxicity": "-0.535%"}]}]}
